Compound activity as filed in PubChem.
EPAC2 antag: EPAC2 (human) antagonism; Potency, µM (titrated, usually from 114 µM), actives largely listed as inhibitors; 360,000 compounds, 0.18% hits; EPAC2 GEF exchange of Rap1B-BODIPY-GDP, fluorescence; Q8WZA2; note: nearly all actives have a fitted effect of over 45% in size
USP1-UAF1 inh: USP1/UAF1 (human) deubiquitinase inhibition; 390,000 compounds, 0.23% hits; recombinant USP1/UAF1, Ub-Rhodamine cleavage fluorescence; O94782; Potency, µM (doses to about 57.1 µM), hits mostly inhibitors; note: nearly all actives have a fitted effect of over 60% in size
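1 nM enzyme complex + cpd, 15 min RT; start with Ub-Rho 150nM final; kinetic fluorescence ex 480/em 540, 6 reads q60 s. Buffer 50mM HEPES pH 7.8, 0.5mM EDTA, 0.1 mg/ml BSA, 1mM TCEP, 0.01% Tween-20.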
EPAC1 antag: blocks human EPAC1 exchange factor; O95398; EPAC1 GEF assay, Rap1b-BODIPY-GDP exchange fluorescence; Potency, µM (highest dose often 115 µM), usual class: inhibitors; 360,000 compounds, 0.14% hits; note: nearly all actives have a fitted effect of over 50% in size
EPAC1 agonist: agonists of human EPAC1 | EPAC1 agonist qHTS, biochemical assay; response scale: 100% = response to 6.5 mM cAMP | Potency, µM (titrated, usually from 154 µM), hits mostly activators | 360,000 compounds, 0.073% hits; note: nearly all actives have a fitted effect of over 60% in size
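Fluorescent GDP-exchange assay: 100 nM EPAC1 with 250 nM Rap1B preloaded with BODIPY-GDP and 50 uM GDP; compounds tested as concentration series, 5 min at room temperature, then read every 5 min for 30 min (ex 480/em 540 nm); normalized to 6.5 mM cAMP.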
EPAC2 ag: EPAC2 (human) agonism; EPAC2 activation, biochemical qHTS; response scale: 100% = 6.5 mM cAMP response; Q8WZA2; 360,000 compounds, 0.079% hits; Potency, µM (titrated, usually from 154 µM), hits mostly activators; note: nearly all actives have a fitted effect of over 50% in size
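In this primary screen, activation is scored as increased exchange of BODIPY-GDP from Rap1B by 100 nM EPAC2, with 50 uM GDP as competitor. Signal is normalized to the 6.5 mM cAMP agonist control.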
ALOX12 inh: inhibitors of human 12S-lipoxygenase ALOX12. Potency, µM (series often up to 108 µM), actives largely listed as inhibitors. 580,000 compounds, 1.1% hits. purified 12hLO, xylenol orange hydroperoxide absorbance
Target sequence (P18054 whole entry, looked up): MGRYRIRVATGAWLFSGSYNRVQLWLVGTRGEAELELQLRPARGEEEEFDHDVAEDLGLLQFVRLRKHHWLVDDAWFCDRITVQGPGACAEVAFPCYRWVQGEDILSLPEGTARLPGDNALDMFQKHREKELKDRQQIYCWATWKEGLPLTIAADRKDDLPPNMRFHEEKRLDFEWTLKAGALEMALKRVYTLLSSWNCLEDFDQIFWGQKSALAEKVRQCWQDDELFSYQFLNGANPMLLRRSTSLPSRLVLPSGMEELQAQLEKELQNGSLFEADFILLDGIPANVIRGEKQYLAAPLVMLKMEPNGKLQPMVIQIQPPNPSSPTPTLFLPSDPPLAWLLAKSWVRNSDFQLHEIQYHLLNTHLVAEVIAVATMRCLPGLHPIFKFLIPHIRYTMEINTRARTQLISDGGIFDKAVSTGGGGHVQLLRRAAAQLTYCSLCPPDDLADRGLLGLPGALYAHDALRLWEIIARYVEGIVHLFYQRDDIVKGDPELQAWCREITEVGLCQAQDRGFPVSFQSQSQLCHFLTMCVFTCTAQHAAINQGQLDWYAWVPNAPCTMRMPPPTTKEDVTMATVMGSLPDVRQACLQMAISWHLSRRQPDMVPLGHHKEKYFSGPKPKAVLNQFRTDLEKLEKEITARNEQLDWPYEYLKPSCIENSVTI
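Hydroperoxide product was detected by ferrous iron/xylenol orange as the 573 to 405 nm absorbance ratio. Arachidonic acid at 40 uM (final) was turned over for 30 min at room temperature by 150 nM human 12hLO, pH 7.0 Hepes buffer, after 15 min compound preincubation.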
Numbers stand for hits; 0 = inactive; ? = inconclusive; - = no result given; ! = not confirmed by another sample; [ ] = dose if it differs, or a comment. Rows were chosen to be rich in hits. Some 1.3% of all compounds tested hit in one or more screens of this group. Calls come from the whole dose curve; as a rule, active = well fitted curve in the direction sought with a large enough effect; inconclusive = small, poorly fitted or top-dose-only effect, or another doubt; inactive = no such curve, though single readings can be large; an effect the other way counts as inactive or inconclusive.

SMILES	EPAC2 antag	USP1-UAF1 inh	EPAC1 antag	EPAC1 agonist	EPAC2 ag	ALOX12 inh
Cc1nc2ncnn2c(N(C)Cc2ccccc2)c1Cc1ccccc1	-	-	-	-	-	0
CCOc1c(O)ccc(/C=C2\SC(=S)NC2=O)c1[N+](=O)[O-]	56.2µM	?	0	0	0	?
COc1ccc(Oc2nc(-c3ccccn3)ncc2OC)cc1	0	0	0	0	0	?
CCN1C(=O)N(S(=O)(=O)C(F)(F)F)[C@@H](c2ccccc2)C(C(=O)OC)=C1C	32µM	0	0	0	0	0
CCOC(=O)c1ccc(N2C(=O)c3n[nH]c(-c4ccco4)c3C2c2ccc(C(=O)OC)cc2)cc1 (centres undefined)	-	0	-	-	-	?
Cc1ccc(C)n1C1C(=O)N(Cc2ccc(C(C)C)cc2)c2ccc(F)cc21 (centres undefined)	-	-	-	-	-	35µM
Cc1c(CC(=O)Nc2ccc(C(F)(F)F)cc2)c(=O)oc2cc(O)ccc12	-	-	-	-	-	0
CC1CCCCC12NC(=S)N(c1ccccc1)N2 (centres undefined)	0	0	0	0	0	5.01µM
Cc1sc(/N=C/c2cccc3ccccc23)c(C#N)c1C	-	-	-	-	-	0
CCCc1nnc(NC(=O)c2cc(-c3ccccc3)on2)s1	-	-	-	-	-	0
COc1ccc2[nH]c(C(=O)NCc3ccccn3)c(C)c2c1	-	-	-	-	-	0
Cn1c(=O)c2c(nc(SCC(=O)OCc3ccccc3)n2Cc2ccccc2Cl)n(C)c1=O	-	-	-	-	-	0
Cc1cc2cc(NS(=O)(=O)c3ccc(C)c(C)c3)ccc2[nH]1	-	-	-	-	-	35µM
CN(C)S(=O)(=O)c1cc(NC(=O)c2nn(Cc3ccccc3)c(=O)c3ccccc23)ccc1Cl	-	-	-	-	-	0
O=C(C1=C(O)C(=O)N(c2nncs2)C1c1ccccc1)c1cccs1 (centres undefined)	-	-	-	-	-	0.56µM
C/C(=C\c1ccccc1)C(=O)NC1CCCC1	-	-	-	-	-	0
S=C(NCCc1ccccc1)Nc1ccccn1	0	0	0	0	0	22.4µM
O=c1c2cn[nH]c2[nH]c(=S)n1-c1ccccc1	0	0	0	0	0	6.3µM
CCC(C(=O)Nc1ccccc1OCc1cc(=O)n2ccc(C)cc2n1)c1ccccc1 (centres undefined)	-	-	-	-	-	0
CNC(=S)N/N=C/c1cn(CCOc2cccc(OC)c2)c2ccccc12	0	0	0	0	0	35µM
Cc1ccc(-n2c(=O)c3cccnc3n2CC(=O)Nc2cccc(Cl)c2)cc1C	-	-	-	-	-	0
Oc1c(CN2CCOCC2)ccc2ccccc12	0	?	0	0	0	45µM
CCN(CC1CCOCC1)C(=O)c1cccnc1SC/C=C/c1ccccc1	-	-	-	-	-	0
Cc1cccc(N2CCN(C(=O)c3ccc4c(c3)NC(=O)C(CSCc3cccc(F)c3)N4)CC2C)c1 (centres undefined)	0	0	0	0	0	22.4µM
COc1cc(-c2csc(NC3CC3)n2)ccc1OC(F)F	-	-	-	-	-	25µM
SMILES	EPAC2 antag	USP1-UAF1 inh	EPAC1 antag	EPAC1 agonist	EPAC2 ag	ALOX12 inh
N#C/C(=C/C=C/c1ccccc1)C(=O)NC1CC1	-	-	-	-	-	0
COc1ccc(-c2noc(CN(C(=O)c3ccc(Br)o3)C3CCCCC3)n2)cc1	-	-	-	-	-	0
O=C(Nc1c(Cl)cc(Cl)cc1Cl)C12CC3CC(CC(C3)C1)C2	-	-	-	-	-	0
CCc1oc2ccccc2c1C(=O)c1cc(Br)c(O)c(Br)c1	10µM	?	?	0	0	45µM!
Cc1ccc(/C=C2/NC(=O)N(Cc3ccccc3)C2=O)o1	0	0	0	0	0	32µM
O=c1cc(CN2CCN(Cc3ccc(F)cc3)C(CCO)C2)[nH]c2ccccc12 (centres undefined)	0	0	0	0	0	35µM
O=C(/C=C/c1ccco1)N(Cc1cccs1)Cc1cccs1	-	-	-	-	-	8.9µM
CCCNc1c(NC(=O)Cc2cccs2)c(=O)oc2ccccc12	-	-	-	-	-	0
Cn1cc(/C=N/NC(=O)c2cc3cc(Br)ccc3o2)c2ccccc21	0	0	0	0	0	0
Brc1ccccc1-c1nc(-c2ccccn2)no1	-	-	-	-	-	14µM
COc1ccc(/C=C(/C#N)c2ccc(Cl)cc2)c(OC)c1C	-	-	-	-	-	0
C#Cc1ccc([C@H]2C=C(C(=O)O)O[C@@H](OCc3ccc(CO)cc3)C2)cc1	0	0	0	0	0	45µM
CCCNC(=O)C(C)NC(=O)c1cc(=O)[nH]c2ccccc12 (centres undefined)	-	-	-	-	-	0
Cc1cccc(-n2c(=S)[nH]c3sc4c(c3c2=O)CCc2ccccc2-4)c1	0	0	0	0	0	15.8µM
CC(C)C[C@@H](NC(=O)C1=C[C@@H](NS(=O)(=O)c2cccc(C(F)(F)F)c2)[C@@H](O)[C@H](O)C1)C(N)=O	-	-	-	-	-	40µM
CC(O)C(C)O (centres undefined)	-	-	-	-	-	0
Cc1ccc2c(c1)N(CC(=O)NCCC1=CCCCC1)C(=O)c1cccnc1O2	0	0	0	0	0	20µM
Cc1ccc(Sc2oc(/C=C(/C#N)c3nc4ccccc4[nH]3)cc2Br)cc1	-	-	-	-	-	0
COc1ccc(NC(=O)c2cc(-c3ccc[nH]3)n[nH]2)cc1F	-	-	-	-	-	0
C[C@H](NC(=O)c1[nH]cnc1C(=O)Nc1ccc(Cl)cc1)c1ccccc1	?	0	0	0	0	45µM
CC(C)Oc1ccc(NC(=O)CCCc2cccs2)cc1	-	-	-	-	-	0
O=C(CN1CCCCC1)Nc1cc(Cl)ccc1Oc1ccccc1	28µM	0	0	0	0	0
Cc1cc(C(C)(C)C)cc(C)c1Cn1c2[n+](c3ccc(C(F)(F)F)cc31)CCCCC2	0	0	0	0	0	35µM
COc1ccc(Oc2nc(-c3ccccc3O)nc3ccccc23)cc1	-	-	-	-	-	0
CC(=O)C[C@H]1SC[C@@H](C(C)C)N1S(=O)(=O)c1ccc(C)cc1	39.8µM	-	0	0	0	0
SMILES	EPAC2 antag	USP1-UAF1 inh	EPAC1 antag	EPAC1 agonist	EPAC2 ag	ALOX12 inh
COc1ccc(C(=O)NC(=S)Nc2ccc(CN3CCOCC3)cc2)cc1Cl	0	0	?	0	0	32µM
CCc1ccc(OCC(=O)c2c(O)c3ccccc3oc2=O)cc1	0	0	0	0	0	?
O=C(NNC(=O)c1ccc[nH]1)Nc1cccc(C(F)(F)F)c1	0	0	0	0	0	0
CNC(=O)COc1ccc(Cl)c2cccnc12	0	0	0	0	0	0
Nc1ccc(-c2nc3ccc(N)cc3[nH]2)cc1	0	0	?	0	0	0
COc1cc(Br)cc(CN2CCN(C/C=C/c3ccccc3)CC2)c1O	0	0	0	0	0	14µM
O=C(/C=C/c1ccc(-c2ccc(Cl)cc2Cl)o1)c1ccccc1	-	-	-	-	-	1.58µM
Cc1noc(C)c1-c1cc2cc(CO)oc2c(-c2cccc(OC(C)C)c2)n1	-	-	-	-	-	0
Cn1cc(/C=C/c2cc[n+](C)cc2)c2cc(Cl)ccc21	0	0	0	0	0	0
Cc1cnc(C(=O)N2CCOCC(CO)C2)cn1 (centres undefined)	-	-	-	-	-	50µM
CCOCCCNC(=O)C(NC(=O)c1cccc(C)c1)C(C)C (centres undefined)	-	-	-	-	-	0
COc1ccc(-c2nn(-c3ccccc3)cc2C(=O)NCCN2CCOCC2)cc1	-	-	-	-	-	0
CCc1cccc(NC(=O)c2ncoc2-c2cccs2)c1	-	-	-	-	-	0
